Results as given in the OligoGym collection.

target: DUSP22; assay: pooled miR-30 sensor sort-seq; sequence = guide strand; conditions: shRNA
Note: reference of the scale not given here.

| Sequence | sensor-assay potency score (higher = more potent) |
| --- | --- |
| ATATGTGTCACCTTGTTCTTGC | 0.858 |
| TACTTAAACTCTATGTTGCTTT | -0.452 |
| TTCTTTGAAATGTCTTGTCAGG | -0.54 |
| TTAACGAAAACATAGAGCTTTC | -0.995 |
| TTAGTTCTCAACATAAACATGA | -0.0599 |
| TTTCTTTGAAATGTCTTGTCAG | -0.0889 |
| TCTTCCTTCAGCCACTGCCGAT | -1.53 |
| ATACTGATGGACCTCATGCTTC | -1.22 |
| TTCACAGGAAGCAATCACGAGC | -0.769 |
| AATATGTGTCACCTTGTTCTTG | -0.44 |

target: DUSP3; assay: as above; conditions: shRNA

| Sequence | sensor-assay potency score (higher = more potent) |
| --- | --- |
| TCAATGAAGTCGGCAGCCCTTT | -0.941 |
| TTGACGTCCATCTTCTGCCGCA | -0.0981 |
| TTGCCCACGTAGATCCGCGGGG | -0.843 |
| TAGTCTGTCATTGAGCTGGCAG | -0.572 |
| TAGAAGTTGGCATTGGTGTTGA | 0.772 |
| ATTCTTTTGAGCCAAAGCCTGG | -1.5 |
| AGACTTGACGTCCATCTTCTGC | -1.63 |
| TAGGCGATAACTAGCGTTGGGG | -0.821 |
| TCGTTGAGATCCTGCACCGAGA | -1.55 |
| TTCAGCACATGGGTGATGCCTA | -0.601 |
| TGTGATGCCGGAGTCCTTGTAG | 0.0865 |
| TATGTGATGCCGGAGTCCTTGT | -1.17 |
| TTGAACTCCTGTGTGTCGTTGG | 0.854 |
| TTGGGGAGCGGCTATAACCTTC | -1.39 |
